For 63 molecules, activity change, negative = inhibition and Potency results are on record in PubChem BioAssay AID2101 (National Center for Advancing Translational Sciences (NCATS), 2009).

In all, about 330,000 compounds went through this assay and about 300 (0.091%) were called active. Entries that show only a call come without a potency. Another 4% or so got no clear call; they are omitted. Calls follow the shape of the dose curve; as a rule, active = well fitted inhibition curve with a large enough effect; inconclusive = small, poorly fitted or top-dose-only effect, or effect the other way, or another doubt; inactive = no such curve, though single readings can be large or run the other way. The sample as a whole holds a higher share of actives than the screen did.
Potency is read from the fitted curve at half-maximal effect.

This assay concerns the target Lysosomal acid glucosylceramidase (Homo sapiens) (UniProt P04062). Kind of assay: qHTS Assay for Inhibitors and Activators of N370S glucocerebrosidase as a Potential Chaperone Treatment of Gaucher Disease. As to conditions: N370S GC spleen homogenate, 4MU-glucoside fluorescence; series mostly up to 59.4 µM. A general note: qHTS replaces the single test concentration by a dilution series.
For `CC(C)=CCC[C@]1(C)[C@@H](CC=C(C)C)C[C@@]2(CC=C(C)C)C(=O)[C@]1(C(=O)C(C)C)C(=O)C(CC=C(C)C)=C2O`, the activity change, negative = inhibition entry is “inactive”.

Regarding `O=C(Nc1cccc(C(=O)NC2CC2)c1)c1ccc(F)c(S(=O)(=O)N2CCOCC2)c1`, the activity change, negative = inhibition result is “inactive”.

For the molecule `C#CCOCCOCCOCCNc1nc(N2CCN(C(=O)Cn3cc(CCCCN)nn3)CC2)nc(N2CCN(C(=O)[C@H](CCCCN)n3cc(CCC(=O)O)nn3)CC2)n1`, the activity change, negative = inhibition entry is “inactive”.

For `COc1ccccc1C(=O)Nc1ccc(C)c(S(=O)(=O)N2CCCCC2)c1`, the activity change, negative = inhibition entry is “inactive”.

In the case of `O=C1CC(=O)Nc2cc(S(=O)(=O)N3CCN(c4cccc(C(F)(F)F)c4)CC3)ccc2N1`, the Potency was 14.1 µM (active).

On to `O=S(=O)(Nc1ccc2nc(N3CCOCC3)sc2c1)c1ccccc1`, for which the activity change, negative = inhibition entry is “inactive”.

As to `CN(CC(=O)NC(=O)Nc1ccccc1F)Cc1ccccc1`, the activity change, negative = inhibition result was “inactive”.

Regarding `CCOC(=O)Cc1csc(SCC(=O)Nc2ccc(C)cc2F)n1`, the activity change, negative = inhibition result was “inactive”.

Turning to `CC(=O)CC(C)C`, the activity change, negative = inhibition result was “inactive”.

As to `COC(=O)C(CC(C)C)NS(=O)(=O)c1cc(Br)ccc1Br` (stereo not drawn), the activity change, negative = inhibition result was “inactive”.

As for `O=C1CN(Cc2ccccc2)S(=O)(=O)c2ccccc21`, the activity change, negative = inhibition entry was “inactive”.

For the molecule `C=CCC1CCC(=O)N2CCCC12` (stereo not drawn), the activity change, negative = inhibition is -6.15% [at 136 µM] (inactive).

For the molecule `Cc1csc(NC(=O)C2CCN(S(=O)(=O)c3ccccc3)CC2)n1`, the activity change, negative = inhibition entry is “inactive”.

Turning to `CSc1ccccc1NC(=O)COC(=O)CCCOc1ccc(C)cc1`, the activity change, negative = inhibition result was “inactive”.

As to `CCc1c2c(nc3ccc(O)cc13)-c1cc3c(c(=O)n1C2)COC(=O)[C@]3(O)CC`, the activity change, negative = inhibition entry was “inactive”.

As for `O=C(COc1ccccc1O)NC1CCCC1`, the activity change, negative = inhibition result is “inactive”.

Regarding `CCCCC/C=C\C/C=C\C/C=C\CCCCC(=O)NCC(=O)O`, the activity change, negative = inhibition result is “inactive”.

`COC(=O)C1(Cc2ccccc2)C=C2C(=C(C)C(=O)C2C)CN1` (stereo not drawn): the activity change, negative = inhibition result was “inactive”.

Regarding `CCc1ccc(CN(C)C(C)C(=O)Nc2ccc(S(=O)(=O)N3CCCC3)cc2)cc1` (stereo not drawn), the activity change, negative = inhibition result is “inactive”.

Turning to `COc1ccc(Cl)cc1NC(=O)CN(C)CC(=O)Nc1ccc2c(c1)OCO2`, the activity change, negative = inhibition entry is “inactive”.

On to `CC1(C(=O)OCC(=O)Nc2ncc(Cl)cc2Cl)CC1(Cl)Cl` (stereo not drawn), for which the activity change, negative = inhibition entry was “inactive”.

As to `CC(C)C[C@H](NC(=O)[C@H](O)[C@H](N)Cc1ccccc1)C(=O)O`, the activity change, negative = inhibition result was “inactive”.

Consider `COCCNc1nc(-c2ccccc2)nc2c1oc1ccccc12`, for which the activity change, negative = inhibition result is “inactive”.

In the case of `C=CCOC(=O)C(=C)C`, the activity change, negative = inhibition result is “inactive”.

Take `COc1cc(C(=O)OCC(=O)NC23CC4CC(CC(C4)C2)C3)cc(OC)c1OC`: the activity change, negative = inhibition result is “inactive”.

For the molecule `Cc1ccc(NC(=O)Cn2c(C)csc2=O)cc1`, the activity change, negative = inhibition result was “inactive”.

On to `CC(=O)Nc1ccc(S(=O)(=O)N2CCN(S(=O)(=O)c3cccs3)CC2)cc1`, for which the activity change, negative = inhibition result is “inactive”.

Turning to `COc1ccc(C2/C=C\CN(C(=O)c3ccc(C)cc3)C(Cc3ccccc3)C(=O)N2Cc2ccc(F)cc2)cc1` (stereo not drawn), the activity change, negative = inhibition entry was “inactive”.

With `COc1cc(C(c2c(NC(=O)c3ccco3)sc(C)c2C)N2CCOCC2)cc(OC)c1OC` (stereo not drawn), the activity change, negative = inhibition result is “inactive”.

Consider `Cc1cc(C)n2nc(C(=O)Nc3cccc(S(=O)(=O)N4CCOCC4)c3)nc2n1`, for which the activity change, negative = inhibition result was “inactive”.

As to `CCOc1ccc(N(CC(=O)NCCc2ccc(F)cc2)S(=O)(=O)c2ccccc2)cc1`, the activity change, negative = inhibition result was “inactive”.

As to `CCCCC(CC)CN` (stereo not drawn), the activity change, negative = inhibition entry is “inactive”.

For `c1cncc(CNc2ccnc(-c3ccc4c(c3)OCO4)n2)c1`, the activity change, negative = inhibition result is “inactive”.

With `O=C(CN1CCCCC1)NC(=O)Nc1ccccc1F`, the activity change, negative = inhibition entry was “inactive”.

For the molecule `CC(C)C(NS(=O)(=O)c1ccc(-c2ccc(Br)cc2)cc1)C(=O)O` (stereo not drawn), the activity change, negative = inhibition entry is “inactive”.

As to `O=C(NCCc1ccc(F)cc1)c1ccc(S(=O)(=O)N2CCCCC2)cc1`, the activity change, negative = inhibition entry was “inactive”.

In the case of `CCCCN(CC(=O)Nc1cccc(S(=O)(=O)N2CCCC2)c1)Cc1nc2ccccc2c(=O)[nH]1`, the activity change, negative = inhibition entry is “inactive”.

Consider `O=C(c1cnccn1)N1CCC2(CCN(Cc3cc(C(F)(F)F)cc(C(F)(F)F)c3)CC2)CC1`, for which the activity change, negative = inhibition entry is “inactive”.

For the molecule `O=C(CCNS(=O)(=O)c1ccccc1)NCCCc1ccccc1`, the activity change, negative = inhibition result was “inactive”.

`N#CCC(=O)Nc1ccc(C(=O)OCC(=O)Nc2sc3c(c2C#N)CCCC3)cc1`: the activity change, negative = inhibition entry is “inactive”.

As for `CCC(=O)OCCNc1nc(-c2ccccc2)nc2ccccc12`, the Potency is 2 µM (active).

As for `CCOc1ccc(N(CC(=O)Nc2cccc(OC)c2)S(C)(=O)=O)cc1`, the activity change, negative = inhibition result is “inactive”.

With `CCCCCCN(C(=O)CCCCCN1C(=O)NC(c2ccc(C(F)(F)F)cc2)C(C(=O)OCc2ccccc2)=C1C)C(C(=O)NCCCC)c1ccc(OCC(=O)OC)c(C(=O)OC)c1` (stereo not drawn), the activity change, negative = inhibition result was “inactive”.

Turning to `Cc1ccc(NC(=O)CCC(=O)N2CCC(c3ccccc3)=N2)cc1S(=O)(=O)N1CCCCC1`, the activity change, negative = inhibition result is “inactive”.

On to `COc1ccc(-c2nc(-c3ccccc3)oc2Nc2ccc3ccccc3c2)cc1`, for which the activity change, negative = inhibition entry is “inactive”.

In the case of `COC(=O)[C@@]1(C)C=C[C@@H](Cc2ccccc2)N1C(C)=O`, the activity change, negative = inhibition entry is “inactive”.

For the molecule `Cc1cccc(N2CCN(S(=O)(=O)c3ccc(-c4cc(C)no4)s3)CC2C)c1` (stereo not drawn), the activity change, negative = inhibition entry was “inactive”.

On to `Cc1cc(C(C)(C)C)n2nc(C)c(-c3ccccc3)c2n1`, for which the activity change, negative = inhibition result was “inactive”.

Turning to `O=C(NCc1ccccn1)[C@]1(C(F)(F)F)C[C@H](CCc2ccccc2)CCCO1`, the activity change, negative = inhibition result was “inactive”.

As to `C=C(C)C(=O)c1ccc(F)cc1`, the activity change, negative = inhibition result is “inactive”.

In the case of `CCOC(=O)Cn1c(=O)sc2cccc(Cl)c21`, the activity change, negative = inhibition entry is “inactive”.

Turning to `COc1ccccc1-c1nc(NCCNC(C)=O)c2ccccc2n1`, the activity change, negative = inhibition result is “inactive”.

Take `CCOc1ccc(N(CC(=O)NCc2ccc(OC)cc2)S(=O)(=O)c2c(C)noc2C)cc1`: the activity change, negative = inhibition entry is “inactive”.

Take `COc1cccc(NC(=O)CN(C)C(=O)/C=C/c2cn(-c3ccccc3)nc2-c2cccs2)c1`: the activity change, negative = inhibition entry is “inactive”.

Regarding `CC1CCCC(NC(=O)c2cc(-c3ccncc3)nc3ccccc23)C1C` (stereo not drawn), the activity change, negative = inhibition result was “inactive”.

On to `C/C=C(\C)C(=O)OC1C(OC(=O)C2(C)OC2C)c2cc3ccc(=O)oc3cc2OC1(C)C` (stereo not drawn), for which the activity change, negative = inhibition entry is “inactive”.

In the case of `COC(=O)CCc1ccccc1S(=O)(=O)N(CCC(=O)OC)Cc1ccccc1`, the activity change, negative = inhibition entry is “inactive”.

As to `CNC(=O)[C@]1(C(F)(F)F)C[C@H](CCc2ccccc2)CCCO1`, the activity change, negative = inhibition result was “inactive”.

As for `COc1ccc(-c2ccc(C3C4C=CCCC4(C)C(=O)N3Cc3ccccc3)c(F)c2)cc1OC` (stereo not drawn), the activity change, negative = inhibition entry was “inactive”.

With `Cc1ccc(C)c(NC(=O)C(c2ccccc2)N2CCN(CC(=O)NC3CC3)CC2)c1` (stereo not drawn), the activity change, negative = inhibition result is “inactive”.

Take `O=C(CN1CCCCC1)Nc1ccccc1C(=O)NC1CC1`: the activity change, negative = inhibition entry was “inactive”.

As to `CCCn1c(-c2ccc(F)cc2)nc2c(NCC3CCCN3CC)nc(C)nc21` (stereo not drawn), the activity change, negative = inhibition result is “inactive”.

Regarding `CC[C@H](C)[C@H](NC(=O)[C@@H](N)CCC(=O)O)C(=O)N[C@@H](CC(C)C)C(=O)N[C@@H](CC(=O)O)C(=O)N[C@H](C(=O)N1CCC[C@H]1C(=O)N[C@@H](CO)C(=O)N[C@H](C(=O)O)[C@@H](C)O)C(C)C`, the activity change, negative = inhibition entry was “inactive”.
